# TGFb inhibitor: blocks TGF-b signaling; HepG2 CAGA-GFP TGF-b/SMAD3 reporter, GFP fluorescence, 18 h; TGF-beta stimulated, 500 pg/mL final; Potency, µM (top dose mostly 46.1 µM), actives largely listed as inhibitors; hit rate 1.2% among 410,000; AID 588855; note: nearly all actives have a fitted effect of over 65% in size
#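 TGF-beta reporter screen: HEPG2 CAGA-GFP, 1% FBS, 500 pg/mL TGF-beta final, 18 h; per-cell GFP summed per well; curves fitted and categorized by class.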
# HT1080-NT tox: kills 2HG-producing HT-1080-NT fibrosarcoma cells. HT-1080-NT fibrosarcoma viability, CellTiter-Glo ATP luminescence, 48 h. Potency, µM (titrated, usually from 46.1 µM), actives largely listed as cytotoxic. hit rate 1.6% among 360,000. AID 686970;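 note: NT is the 2HG producing partner of a matched IDH1 knockdown line; nearly all actives have a fitted effect of over 55% in size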
#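 HT-1080-NT; 750 cells/well; 5% FBS RPMI; 48 h compound, 37 degrees C; CellTiter-Glo luminescence; curve fitting and curve-class assignment.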
# HepG2 viability: kills HepG2 cells in TGF-b inhibitor counter-screen. Potency, µM (top dose mostly 46.1 µM), most hits filed as cytotoxic. hit rate 0.76% among 410,000. HepG2 CAGA-GFP viability, ATP luminescence, 18 h. AID 588856
#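 CellTiter-Glo luminescence gave cytotoxicity after 18 hours at 37 degrees C. The cells were HepG2 CAGA-GFP in 1% FBS DMEM, stimulated with 500 pg/mL TGF-beta after compound addition. %Activity was normalised to no-cell wells (complete cell-killing) and DMSO (no toxicity), and curves were fitted and classified.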
# DT40 TDP1 no CPT: qHTS for Inhibitors of human tyrosyl-DNA phosphodiesterase 1 (TDP1): qHTS in cells in absence of CPT | DT40 Tdp1-/- hTDP1 cells, no CPT, ATP luminescence, 48 h | Potency, µM (titrated, usually from 46.2 µM), most hits filed as inhibitors | hit rate 15% among 420,000 | AID 686978, 2013; note: nearly all actives have a fitted effect of over 55% in size
#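 Camptothecin absent (DMSO only). Human TDP1-complemented DT40 knockout cells, 400 cells/well, 37 °C for minimum 48 hr; ATP measured via CellTiter-Glo, 30 min dark incubation, luminescence.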
# HT1080 IDH1KD tx: toxicity to HT-1080 IDH1 knockdown cells (counter line) | Potency, µM (highest dose often 46.1 µM), actives largely listed as cytotoxic | hit rate 2% among 360,000 | HT-1080 IDH1 knockdown viability, ATP luminescence, 48 h
#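 Knockdown cells (IDH1KD HT-1080) received compounds 2 h after plating at 750 cells/well and were kept 48 h at 37 °C in 5% FBS RPMI. A CellTiter-Glo luminescence read gave % activity for curve fitting.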
# DT40 TDP1 CPT: growth inhibition of DT40 Tdp1-/-;hTDP1 cells with camptothecin (screen for TDP1 inhibitors); chicken DT40 Tdp1-/-;hTDP1 cells + 20 nM CPT, ATP luminescence, 48 h; AID 686979; hit rate 12% among 420,000; Potency, µM (top dose mostly 46.2 µM), most hits filed as inhibitors; note: nearly all actives have a fitted effect of over 55% in size
#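 Chicken DT40 Tdp1-/- cells complemented with human TDP1, 400 cells/well, exposed to compounds plus 20 nM camptothecin for at least 48 h at 37 C; viability read as ATP content by CellTiter-Glo luminescence.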
# A number is an active result; i = inactive; ? = inconclusive; nt = not tested or not shown; ! = not confirmed by another sample; [ ] = dose if it differs, or a comment. Compounds with a hit are over-represented: about 17% of the library has one in this group of screens. Calls come from the whole dose curve; as a rule, active = well fitted curve in the direction sought with a large enough effect; inconclusive = small, poorly fitted or top-dose-only effect, or another doubt; inactive = no such curve, though single readings can be large; an effect the other way counts as inactive or inconclusive.
SMILES,TGFb inhibitor,HT1080-NT tox,HepG2 viability,DT40 TDP1 no CPT,HT1080 IDH1KD tx,DT40 TDP1 CPT
CCN(CC)CCCN=C(C)c1c(O)n(-c2ccc(C)cc2)c(=O)[nH]c1=O,i,i,i,i,i,i
C=CCN1CCc2cccc3c2C1Cc1ccc(O)c(O)c1-3 (configuration not stated),nt,nt,nt,5.2µM,nt,13µM
COc1cc2c(c(OC)c1OC)-c1ccc(O)c(=O)cc1C(NC(C)=O)CC2 (configuration not stated),?,0.0052µM,i,0.065µM,0.041µM,0.026µM
CC(C)OP(=O)(OC(C)C)C(O)c1ccc2c(c1)OCO2 (configuration not stated),i,i,i,i,i,i
CC(C)CC(=O)N(Cc1ccccc1)S(=O)(=O)c1ccc2c(c1)oc(=O)n2C,?,nt,i,?,nt,i
CC1=C2CCC3C4CCC(=O)[C@@]4(C)CCC3[C@]2(C)CCC1=O (some centres not stated),nt,nt,nt,i,nt,i
Cc1ccc(F)cc1NC(=O)c1ccc(Cn2nc(N3CCN(c4ccccc4)CC3)ccc2=O)o1,i,nt,i,?,nt,?
CCc1ccc(-c2nc(CN3CCCC(C(=O)NCc4ccc(C)cc4)C3)c(C)o2)cc1 (configuration not stated),?,nt,i,5.8µM,nt,8.2µM
S=P1(Oc2ccccc2)Nc2ccccc2N1,i,i,i,i,i,i
COC(=O)C1=C(c2cc3ccccc3s2)C[C@@H]2CC[C@H]1N2C(=O)NCCCOC(C)C,i,i,i,18µM,i,18µM
COc1ccc(C(=O)N2CCN(c3nc4c(OC)cccc4s3)CC2)cc1OC,i,nt,i,15µM,nt,18µM
O=C1C=CC2C3C(=O)N(c4ccccc4)C(=O)C3C1N2Cc1ccccc1 (configuration not stated),2.8µM,?,13µM,2.3µM,10µM,2.1µM
CCOc1cc(-c2ccc(N)c(OCC)c2)ccc1N,i,i,i,?,i,12µM
CCN1C(=O)c2ccccc2Sc2ccc(NC(=O)c3ccc(C)c(F)c3)cc21,i,nt,i,?,nt,?
CCCCCn1c(=O)c(C(=O)NCc2ccc(Cl)cc2)c(O)c2ccccc21,i,i,i,?,i,?
CCOC(=O)Nc1ccc2c(c1)N(C(=O)CN(C)C)c1ccccc1CC2,i,i,i,?,i,?
Cc1ccc(CNC(=O)c2ccc(Nc3nc4ccccc4n4nnnc34)cc2)cc1,i,nt,i,14.6µM,nt,?
O=C1NC(=O)C(=Cc2ccco2)C(=O)N1,i,i,i,i,i,?
O=C(CCCc1ccc(N(CCCl)CCCl)cc1)NCc1ccccc1,i,?,i,0.73µM,23µM,0.73µM
O=C(c1ccccc1)c1ccc2nc(N3CCN(c4ccc(F)cc4)CC3)c3nncn3c2c1,i,nt,i,8.2µM,nt,7.3µM
COc1ccc([C@H]2C[C@@H](O)[C@H](n3cc(COC(=O)c4ccccc4)nn3)CN2Cc2cccs2)cc1,i,i,i,i,i,i
COc1ccc(C(=O)Nc2ccc(-c3nc4ccccc4s3)cc2C)cc1Cl,i,nt,i,i,nt,?
Cc1ccccc1CCNCc1cc2cccc(C)c2[nH]c1=O,i,i,i,16µM,i,16µM
COc1ccc([C@@H](O)[C@@H](N)c2ccccc2)cc1,i,i,i,i,i,i
O=C(CN1CCCC1)c1ccccc1,i,nt,i,?,nt,?
SMILES,TGFb inhibitor,HT1080-NT tox,HepG2 viability,DT40 TDP1 no CPT,HT1080 IDH1KD tx,DT40 TDP1 CPT
CCCCCCCCCC(=O)O[C@H]1CC[C@H]2[C@@H]3CCC4=CC(=O)CC[C@]4(C)[C@H]3CC[C@]12C,nt,nt,nt,i,nt,i
O=C1NC(=O)C2(CCCc3ccc(N(CCCl)CCCl)cc32)N1 (configuration not stated),i,?,i,0.184µM,?,0.411µM
CC1(CCCc2ccc(N(CCCl)CCCl)cc2)NC(=O)NC1=O (configuration not stated),?,i,i,0.517µM,i,0.411µM
C=CCCC1(CC(C)C)C(=O)NC(=S)NC1=O,i,i,i,i,i,i
c1ccc(N2[C@@H]3CC[C@H]2c2ccccc2C3)cc1,i,i,i,?,i,?
C=C(C=O)C[C@@H]1C[C@H](O)C2OC3C[C@]4(C)OC5/C=C\CC6OC7C(CC=CCC6OC5CCCC4OC3CC2O1)OC1CC2OC3CC(=O)OC3C[C@@H](C)C[C@@]2(C)OC1C[C@@H]7C (some centres not stated),?,8.2µM,nt,0.581µM,nt,0.651µM
CCC1CN1P(=O)(c1ccccc1)N1CC1CC (configuration not stated),i,i,i,i,i,i
CCc1nc(CNC(=O)c2cc(OC)c(OC)c(OC)c2)no1,?,i,i,i,i,i
COc1ccc(C)cc1NC(=O)CN1CCN(CC(=O)Nc2ccccc2F)CC1,i,i,i,15µM,i,23µM
Cc1ccc(/C=C/C2=NN(Cc3ccc(Cl)c(Cl)c3)C(=O)CC2)cc1,11µM,i,i,i,i[9.24 µM],i
CCOc1ccc(OCC)c(NC(=O)CN2CCN(c3ccc(C)cc3C)CC2)c1,i,i,i,16µM,i,?
CCCN1CCc2cccc3c2[C@H]1Cc1ccc(O)c(O)c1-3,?,3.3µM,i,?,23µM,i
CN1CC[C@@]2(c3cccc(O)c3)Cc3nc4ccccc4cc3C[C@H]2C1,nt,nt,nt,?,nt,26.6µM
COC(=O)C1=C(C)n2nnnc2NC1c1ccc(Cl)cc1 (configuration not stated),i,i,i,i,i,?
COc1cccc(-n2c(SCC(=O)c3ccc(Cl)cc3)nc3c([nH]c4ccccc43)c2=O)c1,?,nt,i,4.1µM,nt,3.7µM
Fc1ccccc1CCNCc1cccc2ccccc12,?,?,i,?,?,?
Cc1ccc(C(C#N)=Cc2ccc3c(c2)OCO3)cc1,i,i,i,12µM,?,?
Cc1cc2cc(CNC(=O)Nc3ccc(Cl)c(Cl)c3)ccc2n1C,i,i,i,?,i,i
CC1CCC(NC(=O)CN2CCN(S(=O)(=O)c3ccc(Br)s3)CC2)CC1 (configuration not stated),i,i,i,16.4µM,i,16.4µM
CN1CCN(CCC(=O)OC2CC3CCC(C2)N3C)CC1 (configuration not stated),i,i,i,i,i,i
FC(F)(F)c1cccc(C2NCc3ccccc3-n3cccc32)c1 (configuration not stated),i,i,i,?,?,i

# Screens: PubChem, National Center for Advancing Translational Sciences (NCATS)
